In PubChem BioAssay (NCI):
This is part of a sample that, as a whole, favours compounds with a hit. Of some 83,000 tested, about 20% had one in any assay.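 Assay: single dose, 48 h. Readout: percent growth (0 = no net growth; negative = cell death). Active: <10.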 Activity calls are given as the source filed them.

Experiments:
Assay in all cases: NCI-60 one-dose screen, 48 h (100 = growth as untreated, 0 = no growth, -100 = all killed)
Conditions in all cases: 10 µM unless noted
RPMI-8226 leukemia = tested on: RPMI-8226 leukemia
OVCAR-8 ovarian = tested on: OVCAR-8 ovarian
OVCAR-5 ovarian = tested on: OVCAR-5 ovarian
OVCAR-4 ovarian = tested on: OVCAR-4 ovarian
SK-OV-3 ovarian = tested on: SK-OV-3 ovarian
IGROV1 ovarian = tested on: IGROV1 ovarian
OVCAR-3 ovarian = tested on: OVCAR-3 ovarian
HS 578T breast = tested on: HS 578T breast
NCI/ADR-RES ovarian = tested on: NCI/ADR-RES ovarian
T-47D breast = tested on: T-47D breast

Measured: growth

COc1ccc(C2=NN(/C=C3\SC(=O)NC3=Nc3ccc(F)cc3)C(c3ccc(F)cc3)C2)cc1 (stereo not given)
inactive: RPMI-8226 leukemia 88.7% | OVCAR-8 ovarian 95.3% | OVCAR-5 ovarian 96.1% | OVCAR-4 ovarian 101% | SK-OV-3 ovarian 102% | IGROV1 ovarian 97.9% | OVCAR-3 ovarian 104% | HS 578T breast 99% | NCI/ADR-RES ovarian 103% | T-47D breast 89.7%

CC(C)C[C@H](C(=O)N[C@@H](C)C(N)=O)N1CC=CCN(O)S1(=O)=O
inactive: RPMI-8226 leukemia 106% [5 µM] | OVCAR-8 ovarian 96.4% [5 µM] | OVCAR-5 ovarian 99.3% [5 µM] | OVCAR-4 ovarian 106% [5 µM] | SK-OV-3 ovarian 108% [5 µM] | IGROV1 ovarian 120% [5 µM] | OVCAR-3 ovarian 110% [5 µM] | HS 578T breast 110% [5 µM] | NCI/ADR-RES ovarian 105% [5 µM] | T-47D breast 103% [5 µM]

COc1c2ccoc2c(/C=C/C=O)c2oc(-c3ccccc3)cc(=O)c12
inactive: RPMI-8226 leukemia 28% | OVCAR-8 ovarian 26.1% | OVCAR-5 ovarian 106% | OVCAR-4 ovarian 57.8% | SK-OV-3 ovarian 96.3% | IGROV1 ovarian 80.5% | OVCAR-3 ovarian 57.7% | HS 578T breast 74.8% | NCI/ADR-RES ovarian 32.4% | T-47D breast 47%

COc1cc2cc3c(=O)n4c(cc5cc(OC)ncc54)c(=O)n3c2cn1
inactive: RPMI-8226 leukemia 98% | OVCAR-8 ovarian 112% | OVCAR-5 ovarian 110% | OVCAR-4 ovarian 114% | SK-OV-3 ovarian 113% | IGROV1 ovarian 95.8% | OVCAR-3 ovarian 109% | HS 578T breast 104% | NCI/ADR-RES ovarian 108% | T-47D breast 95.2%

CCOC(=O)c1cc2c(n1Cc1cccc(OC)c1)-c1oncc1CCC2
active: IGROV1 ovarian 7.29% | OVCAR-3 ovarian -8.41% | HS 578T breast 6.59%
inactive: RPMI-8226 leukemia 19.1% | OVCAR-8 ovarian 33.4% | OVCAR-5 ovarian 72.8% | OVCAR-4 ovarian 54.3% | SK-OV-3 ovarian 20.7% | NCI/ADR-RES ovarian 12.2% | T-47D breast 33.1%

COc1ccc(C2Nc3ncnc(N)c3N=C3c4ccccc4C(=O)C32)cc1 (stereo not given)
inactive: RPMI-8226 leukemia 80% | OVCAR-8 ovarian 108% | OVCAR-5 ovarian 98.1% | OVCAR-4 ovarian 82.8% | SK-OV-3 ovarian 84.7% | IGROV1 ovarian 79.4% | OVCAR-3 ovarian 83.9% | HS 578T breast 94.5% | NCI/ADR-RES ovarian 105% | T-47D breast 80.8%

O=C(Nc1ccc(N2CCNCC2)cn1)c1[nH]ncc1Nc1ncnc2sccc12
active: RPMI-8226 leukemia 1.87% | OVCAR-8 ovarian -33.5% | T-47D breast -4.16%
inactive: OVCAR-5 ovarian 67% | OVCAR-4 ovarian 21.3% | SK-OV-3 ovarian 70.4% | IGROV1 ovarian 78.1% | OVCAR-3 ovarian 33.2% | HS 578T breast 69.9% | NCI/ADR-RES ovarian 91%

O=c1oc2ccc(I)cc2c(=O)n1-c1ccc(Cl)cc1F
active: RPMI-8226 leukemia -24.8% | OVCAR-8 ovarian 8.33% | SK-OV-3 ovarian -1.52% | OVCAR-3 ovarian 8.51% | HS 578T breast 5.48% | NCI/ADR-RES ovarian 8.36% | T-47D breast -12%
inactive: OVCAR-5 ovarian 21.5% | OVCAR-4 ovarian 15.8% | IGROV1 ovarian 18.7%

O=C(CCc1nnc2sc(COc3ccccc3)nn12)c1nc2ncccc2[nH]1
inactive: RPMI-8226 leukemia 140% | OVCAR-8 ovarian 98.9% | OVCAR-5 ovarian 98.4% | OVCAR-4 ovarian 100% | SK-OV-3 ovarian 94.7% | IGROV1 ovarian 87.2% | OVCAR-3 ovarian 108% | HS 578T breast 79% | NCI/ADR-RES ovarian 106% | T-47D breast 92.7%

O=C(Nc1ccc(F)cc1F)c1cc(Br)ccc1O
active: RPMI-8226 leukemia -10.4% | OVCAR-8 ovarian 8.63% | OVCAR-5 ovarian -7.85% | OVCAR-4 ovarian -0.761% | SK-OV-3 ovarian -21.8% | OVCAR-3 ovarian 0.111% | NCI/ADR-RES ovarian 1.62% | T-47D breast -20.1%
inactive: IGROV1 ovarian 15.5% | HS 578T breast 10.2%

Cc1cc(Nc2ccc(OCc3ccccc3)cc2)nc2cc(O)ccc12
active: RPMI-8226 leukemia 6.65%
inactive: OVCAR-8 ovarian 57.1% | OVCAR-5 ovarian 84.3% | OVCAR-4 ovarian 44.5% | SK-OV-3 ovarian 86.9% | IGROV1 ovarian 60.5% | OVCAR-3 ovarian 41.3% | HS 578T breast 106% | NCI/ADR-RES ovarian 75.7% | T-47D breast 69.8%

O=S(=O)(c1ccccc1)n1cc2c(c1-c1ccccc1)CCc1sc(Nc3ccccc3)nc1-2
inactive: RPMI-8226 leukemia 67.7% | OVCAR-8 ovarian 79.8% | OVCAR-5 ovarian 94.4% | OVCAR-4 ovarian 75.2% | SK-OV-3 ovarian 99.7% | IGROV1 ovarian 115% | OVCAR-3 ovarian 72.5% | HS 578T breast 98.3% | NCI/ADR-RES ovarian 76.8% | T-47D breast 64.1%

Cc1ccc(Nc2nc(N)c3ccccc3n2)cc1Cl
inactive: RPMI-8226 leukemia 24% | OVCAR-8 ovarian 57.8% | OVCAR-5 ovarian 75.5% | OVCAR-4 ovarian 55.7% | SK-OV-3 ovarian 80.4% | IGROV1 ovarian 57.3% | OVCAR-3 ovarian 63.5% | HS 578T breast 101% | NCI/ADR-RES ovarian 45.5% | T-47D breast 58.1%

COc1ccc(-c2nocc2-c2cccs2)cc1
inactive: RPMI-8226 leukemia 124% | OVCAR-8 ovarian 110% | OVCAR-5 ovarian 88.9% | OVCAR-4 ovarian 99% | SK-OV-3 ovarian 105% | IGROV1 ovarian 102% | OVCAR-3 ovarian 108% | HS 578T breast 91.1% | NCI/ADR-RES ovarian 110% | T-47D breast 75.7%

NCCNc1nc2ccc(F)cc2c2c(=O)c3cc(F)ccc3sc12
inactive: OVCAR-8 ovarian 29.9% | OVCAR-5 ovarian 81.2% | OVCAR-4 ovarian 37.2% | SK-OV-3 ovarian 77.6% | IGROV1 ovarian 22.9% | OVCAR-3 ovarian 38.1% | HS 578T breast 59.5% | NCI/ADR-RES ovarian 61.7% | T-47D breast 33.7%
active: RPMI-8226 leukemia 7.67%

COc1ccc(C(O)(CCC(C)C)C(CN2CCOCC2)c2ccc(Cl)cc2)cc1 (stereo not given)
inactive: RPMI-8226 leukemia 46.8% | OVCAR-8 ovarian 67.1% | OVCAR-5 ovarian 103% | OVCAR-4 ovarian 84.6% | SK-OV-3 ovarian 97.7% | IGROV1 ovarian 85.1% | HS 578T breast 103% | NCI/ADR-RES ovarian 29.4% | T-47D breast 87.5%
active: OVCAR-3 ovarian 6.49%

CCOC(=O)C1=C(C)N=c2s/c(=C\c3ccccc3O)c(=O)n2C1c1ccc(OC)c2ccccc12 (stereo not given)
inactive: OVCAR-8 ovarian 13.2% | OVCAR-5 ovarian 51.6% | OVCAR-4 ovarian 38.6% | SK-OV-3 ovarian 61.7% | IGROV1 ovarian 16.3% | OVCAR-3 ovarian 10.1% | HS 578T breast 10.4% | NCI/ADR-RES ovarian 48.3% | T-47D breast 23.3%
active: RPMI-8226 leukemia -15.1%

COc1ccc(-c2nc(-c3ccccn3)c(-c3ccccn3)n2CC(C)C)cc1OC1CCCC1
inactive: OVCAR-8 ovarian 15.7% | OVCAR-5 ovarian 33.8% | OVCAR-4 ovarian 13.5% | IGROV1 ovarian 19.6% | OVCAR-3 ovarian 15.5% | HS 578T breast 43.3% | NCI/ADR-RES ovarian 10.9% | T-47D breast 21.5%
active: RPMI-8226 leukemia -1.78% | SK-OV-3 ovarian 8.21%

CC1=C(C(=O)OCC2CCN(C(=O)OC(C)(C)C)CC2)[C@@H](c2cccc(C#N)c2)C2=C(CC(C)(C)CC2=O)N1
inactive: RPMI-8226 leukemia 32.3% | OVCAR-8 ovarian 37.5% | OVCAR-5 ovarian 70.2% | OVCAR-4 ovarian 67.3% | SK-OV-3 ovarian 66.5% | IGROV1 ovarian 45.4% | OVCAR-3 ovarian 52.4% | HS 578T breast 64.5% | NCI/ADR-RES ovarian 44.7% | T-47D breast 56.1%

Cn1cc([C@@H]2Nc3ccc4[nH]ncc4c3[C@H]3[C@H]4CCC(C4)[C@H]32)c(C(F)(F)F)n1
inactive: RPMI-8226 leukemia 46.6% | OVCAR-8 ovarian 62.5% | OVCAR-5 ovarian 79.4% | OVCAR-4 ovarian 77.4% | SK-OV-3 ovarian 77.4% | IGROV1 ovarian 56.7% | OVCAR-3 ovarian 34.7% | HS 578T breast 34% | NCI/ADR-RES ovarian 31.3% | T-47D breast 52.6%

Nc1ccc(-c2ccc(-c3ccccc3N)c3[nH]c4ccccc4c23)cc1
inactive: OVCAR-8 ovarian 33.1% | OVCAR-5 ovarian 56.7% | OVCAR-4 ovarian 67.7% | SK-OV-3 ovarian 28.7% | IGROV1 ovarian 53.7% | OVCAR-3 ovarian 19.4% | HS 578T breast 40.7% | T-47D breast 15.2%
active: RPMI-8226 leukemia 6.61% | NCI/ADR-RES ovarian -6.69%

CCOC(=O)C1(C(=O)OCC)N=C(c2ccccc2)C=C1c1ccccc1
inactive: RPMI-8226 leukemia 61.6% | OVCAR-8 ovarian 87.2% | OVCAR-5 ovarian 97.8% | OVCAR-4 ovarian 81.6% | SK-OV-3 ovarian 105% | IGROV1 ovarian 92.4% | OVCAR-3 ovarian 86.9% | HS 578T breast 94.9% | NCI/ADR-RES ovarian 76.5% | T-47D breast 62.2%

O=c1oc2ccc(Br)cc2c(=O)n1-c1ccc(F)cc1F
active: RPMI-8226 leukemia -4.83% | SK-OV-3 ovarian -10.9% | OVCAR-3 ovarian 4.73% | HS 578T breast 5.31% | NCI/ADR-RES ovarian 5.44% | T-47D breast -9.1%
inactive: OVCAR-8 ovarian 11% | OVCAR-5 ovarian 20.1% | OVCAR-4 ovarian 15% | IGROV1 ovarian 19.3%

O=c1c2cc(F)cc(Cl)c2sc2c(Cl)nc3ccccc3c12
inactive: RPMI-8226 leukemia 115% | OVCAR-8 ovarian 102% | OVCAR-5 ovarian 95.5% | OVCAR-4 ovarian 98.7% | SK-OV-3 ovarian 95% | IGROV1 ovarian 74.8% | OVCAR-3 ovarian 108% | HS 578T breast 88.4% | NCI/ADR-RES ovarian 98.3% | T-47D breast 91.8%

COc1cc(C(=O)NN=C2c3ccccc3-c3ccccc32)cc(OC)c1OC
inactive: RPMI-8226 leukemia 23% | OVCAR-8 ovarian 34.5% | OVCAR-5 ovarian 63.4% | OVCAR-4 ovarian 55.5% | SK-OV-3 ovarian 22.9% | IGROV1 ovarian 32.3% | HS 578T breast 50.6% | NCI/ADR-RES ovarian 23.3% | T-47D breast 37.8%
active: OVCAR-3 ovarian -1.71%

CN1CCN(Cc2ccc(C(=O)Nc3cncc(C#Cc4cnc5cccnn45)c3)cc2C(F)(F)F)CC1
inactive: RPMI-8226 leukemia 29% | OVCAR-8 ovarian 78.7% | OVCAR-5 ovarian 47.2% | OVCAR-4 ovarian 41.8% | SK-OV-3 ovarian 78.9% | IGROV1 ovarian 31.5% | OVCAR-3 ovarian 63.3% | HS 578T breast 54.8% | NCI/ADR-RES ovarian 91.6% | T-47D breast 81.2%

O=c1c2cc(F)ccc2sc2c(NCCCNCCO)nc3ccc(Cl)cc3c12
inactive: RPMI-8226 leukemia 36% | OVCAR-8 ovarian 63.7% | OVCAR-5 ovarian 79.5% | OVCAR-4 ovarian 61% | SK-OV-3 ovarian 87.7% | IGROV1 ovarian 32% | OVCAR-3 ovarian 68% | HS 578T breast 56.8% | NCI/ADR-RES ovarian 85.8% | T-47D breast 57.5%
